Source: article PMC5540273 (PLoS ONE, 2017)
Where two headings read alike, the source gives them in different places.

Experiments:
GRK3 = test system: T1, GRK3; settings: concentration: 1 μM, replicates: in singlicate; n = 1
T1 construct: gene ADRBK2

GRK4 = settings: concentration: 1 μM, replicates: in singlicate; n = 1
GRK7 = settings: concentration: 1 μM, replicates: in singlicate; n = 1
GSK3A = settings: concentration: 1 μM, replicates: in singlicate; n = 1
GSK3B = settings: n = 1
HASPIN = test system: T2, HASPIN; settings: concentration: 1 μM, replicates: in singlicate; n = 1
T2 construct: gene GSG2

HCK = settings: concentration: 1 μM, replicates: in singlicate; n = 1
HIPK1 = settings: concentration: 1 μM, replicates: in singlicate; n = 1
HIPK2 = settings: concentration: 1 μM, replicates: in singlicate; n = 1
HIPK3 = settings: concentration: 1 μM, replicates: in singlicate; n = 1
[1] = concentration: 1 μM, replicates: in singlicate
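Further: KINOMEscan kinase panel screen.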

SMILES | %Inh (GRK3) [%] | %Inh (GRK4) [%] | %Inh (GRK7) [%] | %Inh (GSK3A) [%] | %Inh (GSK3B; [1]) [%] | %Inh (HASPIN) [%] | %Inh (HCK) [%] | %Inh (HIPK1) [%] | %Inh (HIPK2) [%] | %Inh (HIPK3) [%] | %Inh (GSK3B; 1 µM) [%]
COc1ccc(Nc2nccc(N3CCC(NC(=O)C(C)c4ccc(Cl)cc4)CC3)n2)cc1 (stereo not drawn) [GSK1379812] | 8 | 0 | 0 | 16 | 8 | 0 | 0 | 0 | 0 | 15 | 
Cc1c(Cn2c3ccccc3n3c(=O)cc(N4CCOCC4)nc23)cccc1C(F)(F)F [GSK2306394] | 0 | 0 | 0 | 13 | 18 | 0 | 0 | 0 | 0 | 16 | 
COc1cc2ncnc(Nc3cccc(Br)c3)c2cc1OC.Cl [GI230329] | 26 | 0 | 0 | 0 | 0 | 20 | 24 | 0 | 0 | 0 | 
CC(=O)c1cccc(NC(=O)NC2CCN(c3ccnc(Nc4ccc(F)cc4)n3)C2)c1 (stereo not drawn) [GSK1379710] | 49 | 0 | 0 | 32 | 4 | 26 | 2 | 0 | 0 | 7 | 
FC(F)(F)c1ccccc1-c1cc(-c2c[nH]nc2-c2ccccn2)ccn1 [GW679396] | 14 | 0 | 0 | 2 | 12 | 0 | 0 | 0 | 0 | 17 | 
CC(=O)c1c(C)c2cnc(Nc3ccc(N4CCNCC4)cn3)nc2n(C2CCCC2)c1=O | 9 | 7 | 8 | 0 | 0 | 0 | 0 | 20 | 0 | 0 | 
COc1cccc(CNC(=O)NC2CCN(c3ccnc(Nc4ccc(F)cc4)n3)C2)c1 (stereo not drawn) [GSK1379723] | 37 | 6 | 5 | 11 | 13 | 0 | 0 | 0 | 0 | 36 | 
CCc1ccc(-c2ccc3c(c2)-c2n[nH]cc2S(=O)(=O)N3C)cc1 | 0 | 0 | 0 | 35 | 0 | 4 | 16 | 0 | 0 | 0 | 
COc1ccc(Nc2nccc(N3CCC(NC(=O)c4cc5ccccc5s4)C3)n2)cc1 (stereo not drawn) [GSK1379738] | 0 | 0 | 0 | 11 | 14 | 24 | 0 | 0 | 0 | 7 | 
Cc1ccc(-c2nc(Nc3ccncc3)c3ccccc3n2)s1 [GSK189015] | 0 | 13 | 0 | 18 | 28 | 54 | 10 | 0 | 0 | 41 | 
Cc1ccc(NC(=O)Nc2ccc(Cl)cc2)cc1-c1ccc(C(=O)Nc2ccncc2)cc1 [GSK1398472] | 17 | 25 | 0 | 0 | 7 | 0 | 0 | 0 | 0 | 5 | 
CS(=O)(=O)CCNCc1nc(-c2ccc3ncnc(Nc4ccc5c(cnn5Cc5ccccc5)c4)c3c2)cs1.Cl.Cl [GW569716] | 41 | 0 | 0 | 0 | 0 | 18 | 0 | 0 | 0 | 0 | 
Nc1nccc(-c2c(-c3ccc(F)cc3)ncn2C2CCN(Cc3ccccc3)CC2)n1 [SB-219980] | 6 | 0 | 6 | 16 | 11 | 0 | 9 | 0 | 0 | 0 | 
Cc1ccc(NC(=O)c2ccc(Cl)cc2)cc1-c1ccc(C(=O)Nc2ccncc2)cc1 [GSK1398467] | 24 | 0 | 0 | 3 | 17 | 0 | 0 | 0 | 0 | 3 | 
CS(=O)(=O)CCNCc1nc(-c2ccc3ncnc(Nc4ccc(OCc5ccccc5)c(Cl)c4)c3c2)cs1.Cl [GW582764] | 99.4 | 4 | 0 | 20 | 3 | 32 | 0 | 0 | 0 | 0 | 
Nc1ncnc2occ(-c3ccc4c(c3)CCN4C(=O)Cc3cc(F)ccc3F)c12 [GSK2645446] | 0 | 0 | 0 | 0 | 2 | 0 | 0 | 0 | 0 | 0 | 
CS(=O)(=O)Cc1ccc(Nc2nccc(-c3c(-c4cccc(NC(=O)C5CCCCC5)c4)nn4ncccc34)n2)cc1 [GSK350559] | 0 | 0 | 5 | 0 | 20 | 17 | 1 | 5 | 14 | 23 | 
CNCc1ccc2nc(NC(=O)c3ccc(C(C)(C)C)cc3)cn2c1 | 36 | 0 | 10 | 3 | 11 | 5 | 3 | 17 | 13 | 17 | 
Cc1ccccc1Cn1ccn2c(=O)cc(N3CCOCC3)nc12 [GSK2269905] | 26 | 0 | 0 | 2 | 15 | 0 | 0 | 0 | 0 | 9 | 
Cn1cncc1C(=O)NC1CCN(c2ccnc(Nc3ccc(F)cc3)n2)C1 (stereo not drawn) [GSK1379717] | 0 | 0 | 0 | 12 | 8 | 0 | 0 | 0 | 0 | 3 | 
O=C(Nc1n[nH]c2nc(-c3cccs3)c(Br)cc12)C1CCCC1 [SB-743341] | 24 | 33 | 11 | 96.6 |  | 0 | 8 | 20 | 25 | 52 | 81

SMILES | %Inh (GRK3) [%] | %Inh (GRK4) [%] | %Inh (GRK7) [%] | %Inh (GSK3A) [%] | %Inh (GSK3B; [1]) [%] | %Inh (HASPIN) [%] | %Inh (HCK) [%] | %Inh (HIPK1) [%] | %Inh (HIPK2) [%] | %Inh (HIPK3) [%] | %Inh (GSK3B; 1 µM) [%]
COc1ccc(CSc2nnc(-c3ccc4ncsc4c3)o2)cc1C(F)(F)F | 1 | 18 | 0 | 98.4 |  | 45 | 0 | 38 | 0 | 0 | 89
CC(C)c1ccc(O)cc1Nc1ccnc2ccc(C(F)(F)F)cc12 [GW482059] | 0 | 21 | 0 | 19 | 0 | 3 | 10 | 0 | 31 | 0 | 
CNc1nc(-c2ccc3c(N)n[nH]c3c2)cc(N2C[C@@H](C(=O)Nc3ccccc3)CC[C@H]2C)n1 [GSK2298859] | 0 | 0 | 0 | 26 | 0 | 13 | 0 | 0 | 0 | 1 | 
Cn1cnc2c(N)ncnc21 [SKF-97623] | 26 | 21 | 0 | 0 | 0 | 0 | 0 | 0 | 11 | 0 | 
CCn1c(-c2c(N)noc2C)nc2cnccc21 [SB-737856] | 42 | 6 | 0 | 0 | 2 | 0 | 0 | 0 | 0 | 0 | 
O=C1NC(=O)C(c2ccc(Cl)cc2)=C1Nc1ccc(O)cc1 [SB-340867] | 0 | 0 | 0 | 29 |  | 9 | 0 | 0 | 0 | 0 | 0
CCCCc1nn2ncccc2c1-c1ccnc(NC2CC2)n1 [GW684374] | 17 | 0 | 0 | 4 | 1 | 0 | 0 | 0 | 0 | 8 | 
COc1ccc(Nc2nccc(-c3ccc(NC(=O)c4cc5cc(F)ccc5[nH]4)cc3)n2)cc1 [GSK1229496] | 22 | 0 | 0 | 0 | 0 | 41 | 0 | 0 | 0 | 0 | 
O=C(Nc1n[nH]c2nc(-c3cccs3)c(Br)cc12)C1CC1 [SB-735297] | 0 | 0 | 17 | 93.8 |  | 0 | 0 | 27 | 58 | 11 | 52
c1ccc(-c2ccnc3[nH]ccc23)cc1 [SB-693578] | 56 | 3 | 0 | 22 | 13 | 60 | 0 | 4 | 0 | 34 | 
Fc1ccc(-c2nc[nH]c2-c2ccncc2)cc1 [SB-217360] | 11 | 19 | 0 | 0 | 13 | 57 | 20 | 34 | 10 | 7 | 
CC(C)c1cc(-c2ccc3c(N)n[nH]c3c2)nc(N)n1 [GSK2250882] | 0 | 10 | 0 | 0 | 0 | 83 | 0 | 15 | 0 | 9 | 
Cc1cnc(N)c(/C=C/c2cncc(C(=O)NCCc3ccc(Cl)cc3Cl)c2)c1.Cl [GSK190937] | 6 | 0 | 0 | 5 | 0 | 29 | 0 | 0 | 0 | 26 | 
Cn1cncc1-c1cc2c(Nc3ccc(OCc4ccccc4)cc3)ncnc2cn1 [GW281179] | 33 | 0 | 0 | 8 | 11 | 0 | 0 | 0 | 0 | 0 | 
Cc1nccc(-c2c(-c3ccc(F)cc3)ncn2CCCN2CCOCC2)n1.Cl [SB-282975] | 34 | 0 | 23 | 23 | 17 | 23 | 8 | 0 | 0 | 14 | 
Cc1ccc(NC(=O)Nc2ccc(Cl)c(C(F)(F)F)c2)cc1-c1ccc(C(=O)Nc2ccncc2)cc1 [GSK1398470] | 0 | 10 | 0 | 21 | 10 | 10 | 0 | 0 | 0 | 0 | 
Cc1ccc(NC(=O)Nc2ccccc2F)cc1-c1ccc(C(=O)Nc2ccncc2)cc1 [GSK1398477] | 0 | 30 | 0 | 25 | 3 | 0 | 0 | 0 | 0 | 10 | 
CSc1ccc(-c2nc3n(c2-c2ccncc2)CCC3)cc1 [SKF-105561] | 28 | 5 | 0 | 0 | 20 | 35 | 7 | 0 | 0 | 6 | 
COc1cccc(NC(=O)Nc2ccc(C)c(-c3ccc(C(=O)Nc4ccncc4)cc3)c2)c1 [GSK1398474] | 0 | 3 | 0 | 10 | 13 | 0 | 0 | 0 | 0 | 20 | 
O=c1cc(N2CCOCC2)nc2n(Cc3cccc(Cl)c3Cl)c3ccccc3n12 [GSK2299009] | 0 | 25 | 0 | 5 | 14 | 0 | 0 | 9 | 0 | 19 | 
Fc1ccc(-c2nn3cccc(F)c3c2-c2ccncc2)cc1 [GW475620] | 0 | 26 | 0 | 0 | 11 | 5 | 15 | 0 | 0 | 4 | 
